Source: PubChem BioAssay
ELG1 genotoxic = genotoxicity induction in ELG1-luciferase HEK293T cells. HEK293T ELG1-luciferase reporter, luminescence, 16 h. Potency, µM (highest dose often 46 µM), inactives show top-dose activity change, positive = activation, most hits filed as activators. 330,000 compounds, 1.3% hits; also: % of control where 0% means no effect; nearly all actives have a fitted effect of over 60% in size
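After overnight (16 hr) compound treatment at 37 °C, ELG1-luciferase HEK293T cells were lysed with ONE-Glo; luminescence quantified 30 min later at room temperature.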
ELG1 DNA repair = blocks ELG1-dependent DNA repair in HEK293T cells; HEK293T ELG1-luciferase reporter, luminescence, 16 h; DNA damage induced by 5-fluorouridine; Potency, µM (highest dose often 46.1 µM), for the others: top-dose activity change, negative = inhibition, most hits filed as inhibitors; 330,000 compounds, 2.3% hits; also: % is scaled to controls: 0 for no effect and ±100 for the full control effect; nearly all actives have a fitted effect of over 55% in size
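Reporter activity after DNA damage by 5-fluorouridine is monitored. Compound-treated cells incubate 16 hr at 37 °C, then ONE-Glo is added for 30 min before luminescence reading.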
SMN2 splice up = enhancers of SMN2 splice variant expression. HEK293 SMN2-luciferase splicing reporter, luminescence, 30-36 h. Potency, µM (doses to about 46.1 µM), inactives show at the highest dose activity change, positive = activation, hits mostly activators. 210,000 compounds, 2.8% hits. AID 1458; also: % of control where 0% means no effect; nearly all actives have a fitted effect of over 55% in size
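qHTS luciferase splicing reporter: luminescence rises when SMN2 exon 7 is included in transfected HEK293 cells. Compound exposure lasted 30-36 h at 37C, with 4.5 mM final sodium butyrate as control, followed by a ONE-Glo read.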
Rab9 prom act = Rab9 promoter activation. 320,000 compounds, 2.8% hits. Potency, µM (highest dose often 9.22 µM), for the others: at the top dose activation, negative = inhibition, actives largely listed as activators. AID 485297. Huh7 Rab9 promoter-luciferase reporter, luminescence, 24 h; also: % of control where 0% means no effect; nearly all actives have a fitted effect of over 60% in size
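Quantitative HTS format; Huh7 Rab9-luciferase reporter cells (1500/well) receive compound 2 h post-plating, incubate 24 h at 37 °C, then get luciferase reagent for 10 min before luminescence reading.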
NPC1 prom act = activators of NPC1 promoter; 320,000 compounds, 2.4% hits; Huh7 NPC1 promoter luciferase reporter, 24 h; Potency, µM (top dose mostly 9.22 µM), without a hit: at the top dose activation, most hits filed as activators; AID 485313; also: % of control where 0% means no effect; nearly all actives have a fitted effect of over 60% in size
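Readout is luciferase luminescence, reflecting NPC1 promoter activation in stably transfected Huh7 cells after 24 h compound exposure at 37 °C in reduced-serum medium with 10% FBS.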
FLuc counter = counter-screen for miR-21 project: firefly luciferase inhibitors or activators; P08659; purified FLuc, Km substrates, luminescence inhibition; Potency, µM (top dose mostly 57.5 µM), for the others: at the highest dose activity change, negative = inhibition, hits mostly inhibitors; 360,000 compounds, 6.9% hits;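 also: plate controls were vehicle for no effect and reference inhibitor for full effect; nearly all actives have a fitted effect of over 55% in size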
Target sequence (P08659 whole entry, looked up): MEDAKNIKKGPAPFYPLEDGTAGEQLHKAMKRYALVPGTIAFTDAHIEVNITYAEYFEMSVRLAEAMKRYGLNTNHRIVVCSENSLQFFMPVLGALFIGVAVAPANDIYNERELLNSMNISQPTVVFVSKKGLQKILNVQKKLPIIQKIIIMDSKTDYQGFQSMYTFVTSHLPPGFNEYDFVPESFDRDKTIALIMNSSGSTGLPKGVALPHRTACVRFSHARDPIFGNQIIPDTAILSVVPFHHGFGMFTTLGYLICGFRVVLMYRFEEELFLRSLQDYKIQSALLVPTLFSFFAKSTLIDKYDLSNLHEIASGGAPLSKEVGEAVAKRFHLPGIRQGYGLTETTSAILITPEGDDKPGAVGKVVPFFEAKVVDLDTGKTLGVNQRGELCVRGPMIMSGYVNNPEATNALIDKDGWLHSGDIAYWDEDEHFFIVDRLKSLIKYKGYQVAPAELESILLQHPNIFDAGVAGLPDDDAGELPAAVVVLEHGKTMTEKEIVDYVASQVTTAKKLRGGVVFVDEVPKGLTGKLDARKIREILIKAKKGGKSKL
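Purified P. pyralis luciferase (10nM final) with 10uM D-luciferin and 10uM ATP (Km levels) in 50mM Tris acetate pH 7.5, 10mM Mg acetate, 0.01% Tween-20, 0.05% BSA; qHTS 6-point titration, ~60 µM downward; luminescence read.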
* = called active by the depositor; u = inconclusive; x = not tested or not shown; [ ] = remark or other dose. Most compounds without a hit are left out; they make up all but 9.3% or so of the library. Calls follow the shape of the dose curve; as a rule, active = well fitted curve in the direction sought with a large enough effect; inconclusive = small, poorly fitted or top-dose-only effect, or another doubt; inactive = no such curve, though single readings can be large; an effect the other way counts as inactive or inconclusive. Potency is read from the fitted curve at half-maximal effect.

SMILES | ELG1 genotoxic | ELG1 DNA repair | SMN2 splice up | Rab9 prom act | NPC1 prom act | FLuc counter
COc1cccc(C(=O)O/N=C(\N)c2ccccn2)c1OC | 1.83µM* | u | x | 0.708µM* | u | 0.953µM*
O=C(COc1ccc(Br)cc1)Nc1ccc2oc(=O)ccc2c1 | 17.7% | 2.0% | x | -2.7% | 1.9% | -1.2%
N/C(=N\OC(=O)c1ccc(=O)n(Cc2ccc(Cl)cc2)c1)c1ccccn1 | 0.0% | 13.1% | -12.5% | -0.9% | -8.7% | -12.0%
COc1ccc(CNC(=O)NC(C)(C)c2cccc(C(C)(C)NC(=O)NCc3ccc(OC)cc3)c2)cc1 | -0.7% | 0.1% | 17.5% | -3.1% | -1.6% | 7.1%
O=C(NCc1nc(-c2ccccc2)no1)c1ccc2c(c1)OCO2 | -0.3% | -2.8% | 5.1% | 2.3% | -2.1% | 1.2%[2.3 µM]
COc1ccc(NS(=O)(=O)c2cccc(C(=O)N/N=C/c3ccc4c(c3)OCCO4)c2)cc1 | 1.2% | 7.0% | 21.1% | -2.7% | 0.1% | -1.2%
COC(=O)c1cc(CN2CCN(c3ccccc3C)CC2)ccc1O | -3.9% | 23.1µM* | 9.8% | -0.1% | -3.0% | 8.0%
CCOC(=O)c1nn(-c2sc(C(=O)OC)c(C)c2C(=O)OC)cc1O | 5.1% | u | u | -1.6% | -0.3% | -1.6%
CN(C)c1ccc(/C=N/Nc2nc3ccccc3o2)cc1 | u | u | x | 0.1µM* | u | 0.536µM*
NC(=O)c1ccsc1NC(=O)COC(=O)/C=C/c1ccccc1 | -17.4% | u | x | 0.0% | 6.7% | 10.7µM*
CN(C)S(=O)(=O)c1ccc(Cl)c(C(=O)Nc2ccc(S(=O)(=O)N3CCOCC3)cc2)c1 | -8.3% | 16.4µM* | x | u | 0.0% | -0.9%
N#CCc1nc2n(n1)Cc1ccccc1-2 | -0.4% | 3.1% | -2.7% | -6.4% | 9.5% | -0.9%
NC(=O)c1ccsc1NC(=O)COC(=O)c1cc(Cl)ccc1O | -0.3% | 18.4% | x | -3.4% | -3.4% | 4.26µM*
Cc1cc(SCC(=O)c2ccccc2)nc(C)n1 | u | u | 29.0% | 2.51µM* | 3.55µM* | 12µM*
O=C(Nc1ccccc1Cl)c1cccs1 | 8.2% | u | -7.7% | 26.1% | 12.9% | u
Cc1cc(Cl)ccc1NC(=S)NCC(O)c1ccccc1 (centres undefined) | -1.8% | 24.6% | x | 5.7% | 12.5% | -9.1%
CN1CCCC(OC(=O)c2ccc(C(C)(C)C)cc2)C1 (centres undefined) | 3.1% | u | x | -1.9% | -1.1% | u
CCN(CC)S(=O)(=O)c1ccc(N=NC2=C(O)CC(C)(C)CC2=O)cc1 | 1.3% | 12.6% | -7.3% | -4.1% | -0.7% | -3.4%
CCOc1ccc(-c2cc(C(=O)NCCc3ccc(C)cc3)c3ccccc3n2)cc1 | x | x | x | x | x | 1.35µM*
O=S(=O)(Nc1ccc(Oc2ncccn2)c(Cl)c1)c1ccc(Cl)cc1 | -2.0% | -9.6% | -6.8% | -8.6% | 0.2% | 0.1%
O=C(CSc1nnc(-c2ccccc2)n1Cc1ccco1)NCc1ccc2c(c1)OCO2 | -1.8% | 16.4µM* | -6.8% | 19.6% | -4.3% | -0.7%
COc1ccc(C(=O)COC(=O)c2cc(-c3cccs3)nc3ccccc23)cc1 | x | x | -9.3% | x | x | 2.69µM*
N#CCCN(Cc1cccs1)C(=O)Nc1ccc(F)cc1 | -0.9% | -3.7% | x | -4.5% | 2.1% | 3.9%
C=CCOc1c(CNc2ccc(C(=O)O)cc2)cccc1OC | 2.4% | 13.9% | u | -2.2% | 7.4% | -19.4%
COc1ccc(-c2nn(-c3ccccc3)cc2/C=N/NC(N)=S)cc1OC | -0.1% | 1.84µM* | 76.1% | -21.2% | -21.4% | 5.36µM*
SMILES | ELG1 genotoxic | ELG1 DNA repair | SMN2 splice up | Rab9 prom act | NPC1 prom act | FLuc counter
C=CCN1C(=O)/C(=C2\SC(N3CCOCC3)=NC2=O)c2cc(Br)ccc21 | -5.9% | u | 10.8% | -3.1% | -0.6% | -14.3%
Nc1nc(N2CCN(C(=O)c3ccco3)CC2)nc2ccc(Br)cc12 | u | u | 7.94µM* | 1.12µM* | 2µM* | 9.53µM*
CC(C)(CNC(=O)c1sc2cc(Cl)ccc2c1Cl)N1CCOCC1 | 16.4µM* | u | x | -3.9% | -0.1% | u
CC(=O)c1ccc(N2CCN(S(=O)(=O)c3ccc(-c4cnc(C5CC5)o4)cc3)CC2)cc1 | 7.5% | u | x | -17.7% | -6.5% | -2.0%
Cc1ccc(CCCC(=O)O)cc1C | x | x | -6.0%[9.22 µM] | x | x | x
CCCC(=O)N1CCN(c2nc3ccc(CC)cc3s2)CC1 | 12.8% | u | x | u | u | 13.5µM*
O=C(CSc1nc(N2CCOCC2)nc(N2CCOCC2)n1)Nc1ccc([N+](=O)[O-])cc1 | -10.9% | 16.4µM* | x | 5.3% | -0.8% | -3.0%
Cc1ccc(C(=O)N2CCOCC2)cc1S(=O)(=O)N1CCCC1 | 9.4% | -5.3% | x | -7.9% | -2.8% | -2.2%
COc1ccc2c(c1)CC/C(=C\c1ccc(C)o1)C2=O | u | u | x | 2.82µM* | 2.51µM* | 2.39µM*
CCn1c(CNC(=O)COc2ccc(C(C)C)cc2)nnc1SCC(=O)Nc1cc(F)ccc1C | -8.3% | u | -25.0% | 0.0% | -1.7% | -16.9%
CCc1ccc(-c2cn3nc(-c4ccccc4)cnc3n2)cc1 | 12.2% | u | x | 2µM* | u | -18.8%
CCOC(=O)C/C(C)=N/NC(=O)Nc1ccccc1 | -0.8% | 4.9% | -4.1% | -2.6% | -1.2% | u
COc1ccc2ccccc2c1C(=O)/C=C\c1ccoc1 | 0.1% | -2.4% | -8.4% | 2.6% | -6.4% | 26.9µM*
CC(=O)Nc1ccc2c(c1)ncn2-c1ccc(C)cc1 | 9.2µM* | u | 8.91µM* | 1.78µM* | 1.12µM* | 5.36µM*
Cc1ccc(-c2cc(C(=O)O)c3ccccc3n2)c(C)c1 | 6.6% | u | x | -0.2% | 16.6% | 7.57µM*
Cc1nn(-c2ccccc2)c2sc(C(=O)N3CCOCC3)cc12 | u | u | 11.2µM* | 3.55µM* | u | 10.7µM*
Cc1ccc(-c2onc3ccc(C(=O)/C=C/N(C)C)cc23)cc1 | -5.8% | -25.7% | x | 0.0% | 2.7% | 15.1µM*
N/C(=N\OC(=O)c1ccc2ccccc2c1)c1ccccn1 | 0.58µM* | u | u | u | u | 0.151µM*
CC(C)(C)NC(=S)Nc1ccc(Br)cc1 | 1.9% | 24.0% | -21.8% | 15.1% | 6.3% | 19µM*
COc1ccc(Nc2ncc(C(=O)N3CCN(Cc4ccccc4)CC3)c3ccccc23)cc1 | -9.3% | 16.4µM* | -40.9% | -7.9% | 0.6% | 19µM*
CCOC(=O)c1sc2nc3c(cc2c1N)COC(C)(C)C3 | u | u | 11.2µM* | 2.51µM* | 2.82µM* | 6.75µM*
Cc1ccc(S(=O)(=O)NC(CC(=O)NC2CCCC2)c2ccco2)cc1 (centres undefined) | -6.1% | -4.7% | 19.3% | -2.9% | -2.6% | 2.5%
COc1ccc(/C=N/Nc2ccccn2)c(OC)c1OC | u | 0.0% | u | u | u | 16.9µM*
